Screening results from PubChem.
INS promoter inh: TRM-6 insulin promoter activity inhibition; TRM-6 cells (human fetal islet line), insulin promoter-eGFP reporter, imaging; reporter expression induced with tamoxifen; inhibition, % at 2 µM; 0.9% of 130,000 active;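 active means inhibition above the mean plus 3 SD, with well images judged a real hit on visual review, cut at about 60% in these data, passing the limit was not always enough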
PGE2 EP2 inh: blocks the human prostaglandin E2 receptor EP2 | 0.52% of 260,000 active | C6 glioma cells expressing human EP2, cAMP TR-FRET; cells stimulated with saturating PGE2 | P43116 | inhibition, % at 25 µM;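 active means percent inhibition above 40 after rounding to a whole number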;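 further: rat C6 glioma host cells with rolipram phosphodiesterase inhibitor present; the protocol text gives 20 µM as final concentration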
EP2 mod: modulators of human EP2 prostaglandin E2 receptor. P43116. EP2-expressing cells, cAMP HTRF FRET, PGE2 co-stimulation. induction, % at 25 µM. 0.83% of 260,000 active. AID 940;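 active means compounds whose cAMP rise, as percent of the full-agonist control response, exceeds 60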;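 further: rat C6 glioma line stably carrying human EP2 under a CMV promoter; the protocol text gives 20 µM as final concentration; 100% = response of wells given 1 µM PGE2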
S1P4 antagonist: blocks the human S1P4 receptor; O95977; S1P4-expressing cells, antagonist mode, reporter read-out; inhibition, % at 4.98 µM; 0.26% of 220,000 active; AID 1510; in the data active means inhibition above about 29%;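 further: 0% = wells stimulated with agonist and 100% = vehicle wells without agonist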
Target sequence (O95977 whole entry, looked up): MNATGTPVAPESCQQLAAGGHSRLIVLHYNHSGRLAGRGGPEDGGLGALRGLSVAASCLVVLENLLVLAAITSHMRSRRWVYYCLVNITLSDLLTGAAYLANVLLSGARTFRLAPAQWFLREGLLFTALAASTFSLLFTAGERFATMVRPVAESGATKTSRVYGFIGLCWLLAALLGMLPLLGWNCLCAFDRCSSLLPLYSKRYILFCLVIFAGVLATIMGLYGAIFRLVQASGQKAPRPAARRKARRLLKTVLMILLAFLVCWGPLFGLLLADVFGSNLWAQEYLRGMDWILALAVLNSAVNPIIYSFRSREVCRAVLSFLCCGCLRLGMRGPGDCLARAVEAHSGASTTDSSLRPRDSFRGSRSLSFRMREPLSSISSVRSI
S1P3 antagonist: S1P3 (human) receptor antagonism | Q99500 | CHO S1P3 NFAT-BLA reporter, FRET fluorescence, antagonist mode | inhibition, % at 4.98 µM | 0.27% of 170,000 active;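 active means inhibition above the plate cutoff, the mean inhibition of test wells on that plate plus 3 SD, cut at about 28% in these data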;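 further: cells challenged with S1P at its EC80 of 0.8 µM; blue over green emission ratio from cleaved BLA substrate after 4 h stimulation; 0% = S1P-stimulated wells and 100% = unstimulated DMSO-only wells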
Target sequence (Q99500 whole entry, looked up): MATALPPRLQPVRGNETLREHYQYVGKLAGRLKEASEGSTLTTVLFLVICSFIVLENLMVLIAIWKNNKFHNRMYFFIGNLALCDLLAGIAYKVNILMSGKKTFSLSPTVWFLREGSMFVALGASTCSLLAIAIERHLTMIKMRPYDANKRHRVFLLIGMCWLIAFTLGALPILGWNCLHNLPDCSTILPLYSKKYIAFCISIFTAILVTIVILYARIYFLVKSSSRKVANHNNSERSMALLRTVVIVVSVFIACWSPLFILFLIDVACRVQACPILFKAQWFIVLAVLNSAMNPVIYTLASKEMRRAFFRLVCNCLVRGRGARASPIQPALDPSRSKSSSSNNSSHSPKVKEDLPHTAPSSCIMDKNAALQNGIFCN
S1P4 agonist: activates the human S1P4 receptor | O95977 | S1P4-expressing cell line, agonist reporter assay | activation, % at 4.98 µM | 0.35% of 220,000 active | AID 1509; in the data active means activation above about 11%;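 further: 0% = DMSO vehicle and 100% = reference agonist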
* = called active by the depositor; . = no result given; ! = repeats disagree. This is a sample that favours compounds with a hit; in the whole collection about 2.4% have one here.

SMILES | INS promoter inh | PGE2 EP2 inh | EP2 mod | S1P4 antagonist | S1P3 antagonist | S1P4 agonist
O=C(O)CCCCCC[C@H]1C(=O)NC(=O)N1CC[C@@H](O)C1CCCCC1 | . | 13.5 | 100.0* | . | . | .
OC(CN1CCC2(CC1)CC(O)c1ccccc1O2)c1ccc2ccccc2c1 (stereo unspecified) | . | 3.7 | -103.5 | . | . | .
CSc1ccc(OC2CCCCC2NS(=O)(=O)c2ccc(Cl)cc2)cc1 (stereo unspecified) | 100.0* | 11.1 | -28.1 | 9.2 | 6.3 | 0.1
O=C1[C@@H]2[C@H](C(=O)N1CN1CCSCC1)[C@H]1[C@@H]3C=C[C@@H]([C@@H]4C(=O)N(CN5CCSCC5)C(=O)[C@@H]34)[C@@H]21 | . | 45.2* | 14.6 | . | . | .
CCOC(=O)COc1ccc(C2Oc3c(cccc3OC)C=C2[N+](=O)[O-])cc1 (stereo unspecified) | . | 53.1* | -85.2 | . | . | .
COC(=O)c1ccccc1NC(=O)C1CC(=O)N(c2ccc(F)cc2)C1 (stereo unspecified) | 71.4* | 10.2 | 6.9 | -7.2 | -9.1 | 0.3
O=c1[nH]nc(-c2nccc3ccccc23)o1 | . | 12.8 | -21.7 | . | . | .
COc1ccc(N2CCN(C(=O)C3CCCN(S(=O)(=O)c4cccc5cccnc45)C3)CC2)cc1 (stereo unspecified) | . | 4.8 | -0.5 | -6.4 | -0.8 | -2.5
O=C(CCCOc1ccccc1)Nc1ccc(S(=O)(=O)N2CCCCC2)cc1 | . | 6.6 | -72.8 | . | . | .
O=C(CSc1nnc(-c2ccccc2Cl)o1)Oc1ccc(Br)cc1 | -359.5 | 47.1*! | -1.2 | 1.1 | . | 0.2
COc1ccc(-c2cc(CCCC(=O)NCCc3ccccc3)no2)cc1 | . | 6.6 | -64.0 | 6.1 | -0.3 | -0.5
CCCNC(=O)OCCC12CC3CC(CC(C3)C1)C2 | 69.2* | 8.5 | 27.4 | -0.8 | -35.4 | 4.8
c1ccc2c(c1)nc(N1CCCCC1)c1ccccc12 | . | 10.0 | 67.6* | -10.7 | -2.6 | -2.3
CC(C)COC(=O)c1cccc2c1-c1ccccc1/C2=N\O | -20.9 | . | 63.0* | -4.1 | . | -0.8
C=CCNc1nc(N)c(C(=O)Nc2cc(C)on2)s1 | 12.9 | 45.6* | -3.9 | -11.2 | -9.9 | 1.5
COc1cccc(C2=NO[C@@H]3C(=O)N(c4ccc5c(c4)OCCO5)C(=O)[C@H]23)c1OC | 80.0* | 2.2 | -7.9 | -16.1 | -0.4 | 3.0
Cc1ccc(NC(=O)CSc2nc3sc4c(c3c(=O)[nH]2)CCCC4)cc1 | . | 13.6 | -8.1 | . | . | .
CC(C)(C)NC(=O)c1cccc(NC(=O)c2ccco2)c1 | -66.7 | 12.5 | -51.7 | -7.7 | . | 2.1
CC(=O)c1sc(-c2ccccc2)cc1NS(=O)(=O)c1ccc(C)cc1 | . | 73.8* | -9.1 | -4.9 | -6.4 | 0.6
O=C1ON=C(c2ccc(Cl)cc2)/C1=C/c1ccc(O)cc1 | . | 53.0* | -65.2 | 21.4 | -16.1 | -0.4
O=C(O)CCCCCCC1C(=O)NC(=O)N1CCC(O)C1CCCCC1 (stereo unspecified) | -26.1 | 8.6 | 106.2* | -18.5 | 2.0 | 1.0
CCn1c(SCC(=O)Nc2ccc(NC(C)=O)cc2)nnc1-c1cccnc1 | . | 9.8 | 8.0 | . | . | .
CSc1nc2ccccc2n1Cc1c(Cl)cccc1Cl | 41.4 | 7.7 | 64.6* | 2.1 | . | -1.0
Cc1nc2ccc(NC(=O)c3cc([N+](=O)[O-])cc([N+](=O)[O-])c3Cl)cc2s1 | . | 121.2* | -2.1 | 66.1* | -0.9 | 6.0
CCOC(=O)COc1ccc2c(=O)c(-c3ccccc3OC)coc2c1 | . | 2.4 | -9.1 | -23.9 | 6.3 | -0.2
SMILES | INS promoter inh | PGE2 EP2 inh | EP2 mod | S1P4 antagonist | S1P3 antagonist | S1P4 agonist
CC(=O)Nc1ccc(S(=O)(=O)N2CCNCC2)cc1 | . | 5.1 | -15.8 | . | . | .
Cc1ccc(C)c2[nH]c(=O)c(CN(C(=S)NCCc3ccccc3)C3CCCCC3)cc12 | . | 18.7 | -18.4 | . | . | .
COc1ccc(CCNC(=O)CCc2ccc(S(=O)(=O)NC(C)C)cc2)cc1 | 71.4* | 2.3 | 26.3 | -7.7 | 5.1 | -0.5
Cc1nc2ccc(NC(=O)c3ccc(Cl)c([N+](=O)[O-])c3)cc2s1 | . | 10.0 | -1.4 | -12.3 | -4.1 | -1.2
COc1ccc(C(=O)NCc2cc(C)nc3ccccc23)cc1OC | 100.0* | 3.4 | -8.7 | -1.7 | 5.2 | 0.8
O=C(Nc1ccc(N2CCCC2)c(Cl)c1)c1ccco1 | 0.0 | 13.1 | -22.8 | -17.5 | 3.1 | -1.4
CC(C)(C)c1cc(C(=O)NN)n(Cc2ccc(F)cc2)n1 | . | 2.3 | -29.5 | -0.9 | 4.7 | -2.0
N#CC1(Cc2ccc(Cl)cc2)c2ccccc2C=CN1C(=O)c1ccccc1 (stereo unspecified) | 15.9 | 18.5 | 63.4* | -0.7 | . | 0.2
Cc1cc(O)c(C=O)c2c1C(=O)Oc1c(CO)c(O)c3c(c1O2)C(O)OC3=O (stereo unspecified) | . | 10.8 | -9.2 | 10.2 | -10.6 | 2.4
Cc1ccc2c(C)c(C(=O)Nc3c(C)n(C)n(-c4ccccc4)c3=O)oc2c1 | -3.1 | 10.1 | -6.5 | -19.9 | -17.5 | 0.9
Cn1nc(C(=O)NCc2ccc(F)cc2)c2ccccc2c1=O | . | 6.6 | 6.8 | 2.7 | 90.6* | -0.4
COC(=O)c1ccc(Oc2nc(C(N)=O)cc(-c3ccccc3)n2)cc1 | 61.1* | 8.0 | 4.3 | -6.2 | . | 1.2
COc1c(-c2coc3cc4c(cc3c2=O)CC(O)C(C)(C)O4)ccc2c1C=CC(C)(C)O2 (stereo unspecified) | . | 91.8* | -52.5 | . | . | .
O=C(Oc1c(Cl)cc(Cl)c2cccnc12)c1cccs1 | 28.6 | 2.4 | 46.2 | 13.9 | . | 0.7
c1ccc(C[n+]2cccc(-c3cc4ccccc4[nH]3)c2)cc1 | . | 58.5* | -32.1 | . | . | .
O=C(Nc1ccc2c(c1)Cc1ccccc1-2)[C@@H]1[C@H](C(=O)O)[C@]2(Cl)C(Cl)=C(Cl)[C@@]1(Cl)C2(Cl)Cl | . | 42.0* | -26.1 | . | . | .
CC1(C)CC(=O)C(C(C2=C(O)CC(C)(C)CC2=O)c2ccc(Br)s2)C(=O)C1 (stereo unspecified) | . | 51.0* | -78.2 | -13.4 | -11.9 | 0.8
Cc1ccc(C(=O)Nc2cc(Cl)ccc2N2CCCCC2)s1 | -17.1 | 11.7 | 62.4* | 0.4 | . | 1.1
COc1cc(Cl)ccc1NC(=O)COc1ccccc1C(=O)N1CCN(c2ccc(O)cc2)CC1 | 78.6* | . | -0.9 | 9.1 | -20.3 | 2.5
C/C(=N\NC(=O)CSc1nc2nc(C)cc(C)n2n1)c1ccccc1 | -8.3 | 127.6* | 6.8 | -12.9 | . | -1.0
Cc1cn(C(=O)c2ccccc2)c(=S)n1-c1ccc(Br)cc1 | 24.1 | 5.1 | 64.8* | -3.7 | . | -0.4
CC[C@H](Cn1nc(-c2cccs2)ccc1=O)NC(=O)Cn1ncc2ccccc2c1=O | . | . | 4.6 | . | . | .
Cc1ccc(NC(=O)CSc2nnc(CNC(=O)c3cccs3)o2)cc1 | 42.9 | 3.8 | 14.2 | -4.2 | -10.4 | 0.5
CCOC(=O)CC1Sc2ccccc2NC1=O (stereo unspecified) | . | -1.9 | -3.7 | -1.7 | . | 1.5
COc1ccc2c(-c3ccccc3)cc(SCC(=O)NC(N)=O)nc2c1 | -8.3 | 12.3 | 20.0 | -25.0 | -10.7 | 1.3
SMILES | INS promoter inh | PGE2 EP2 inh | EP2 mod | S1P4 antagonist | S1P3 antagonist | S1P4 agonist
Cc1nn(CC(=O)N2c3ccccc3CC2C)c(=O)c2cc3ccsc3n12 (stereo unspecified) | . | . | -7.3 | . | . | .
Cc1ccccc1OC1C(=O)N(C2CCCC2)C1c1ccc2c(c1)OCO2 (stereo unspecified) | . | 9.1 | 61.0* | . | . | .
O=C(CSc1nnc(-c2ccccc2O)o1)Oc1ccc(Br)cc1 | 47.8 | 2.6 | 6.6 | 4.4 | . | 2.2
COc1ccc(C(c2nnnn2C2CCCC2)N2CCN(Cc3ccccc3)CC2)c(OC)c1 (stereo unspecified) | . | 9.6 | -7.9 | . | . | .
COc1ccc(C2C(C(C)=O)=C(O)C(=O)N2CCCn2ccnc2)c(OC)c1 (stereo unspecified) | . | 4.0 | 1.3 | . | . | .
CC(C)=CCc1c(O)cc2oc3c(CC=C(C)C)c(O)c(O)c(CC=C(C)C)c3c(=O)c2c1O | . | 26.2 | 13.3 | . | . | .
